Assay results published in ChEMBL document CHEMBL1961873, “Compounds: GSK PKIS; Assays: Nanosyn kinase panel” (2012).

Key:
[1] = biological target: T1, Ephrin type-B receptor 2 (Homo sapiens) (UniProt P29323); conditions: at 1 µM
T1 sequence (whole entry): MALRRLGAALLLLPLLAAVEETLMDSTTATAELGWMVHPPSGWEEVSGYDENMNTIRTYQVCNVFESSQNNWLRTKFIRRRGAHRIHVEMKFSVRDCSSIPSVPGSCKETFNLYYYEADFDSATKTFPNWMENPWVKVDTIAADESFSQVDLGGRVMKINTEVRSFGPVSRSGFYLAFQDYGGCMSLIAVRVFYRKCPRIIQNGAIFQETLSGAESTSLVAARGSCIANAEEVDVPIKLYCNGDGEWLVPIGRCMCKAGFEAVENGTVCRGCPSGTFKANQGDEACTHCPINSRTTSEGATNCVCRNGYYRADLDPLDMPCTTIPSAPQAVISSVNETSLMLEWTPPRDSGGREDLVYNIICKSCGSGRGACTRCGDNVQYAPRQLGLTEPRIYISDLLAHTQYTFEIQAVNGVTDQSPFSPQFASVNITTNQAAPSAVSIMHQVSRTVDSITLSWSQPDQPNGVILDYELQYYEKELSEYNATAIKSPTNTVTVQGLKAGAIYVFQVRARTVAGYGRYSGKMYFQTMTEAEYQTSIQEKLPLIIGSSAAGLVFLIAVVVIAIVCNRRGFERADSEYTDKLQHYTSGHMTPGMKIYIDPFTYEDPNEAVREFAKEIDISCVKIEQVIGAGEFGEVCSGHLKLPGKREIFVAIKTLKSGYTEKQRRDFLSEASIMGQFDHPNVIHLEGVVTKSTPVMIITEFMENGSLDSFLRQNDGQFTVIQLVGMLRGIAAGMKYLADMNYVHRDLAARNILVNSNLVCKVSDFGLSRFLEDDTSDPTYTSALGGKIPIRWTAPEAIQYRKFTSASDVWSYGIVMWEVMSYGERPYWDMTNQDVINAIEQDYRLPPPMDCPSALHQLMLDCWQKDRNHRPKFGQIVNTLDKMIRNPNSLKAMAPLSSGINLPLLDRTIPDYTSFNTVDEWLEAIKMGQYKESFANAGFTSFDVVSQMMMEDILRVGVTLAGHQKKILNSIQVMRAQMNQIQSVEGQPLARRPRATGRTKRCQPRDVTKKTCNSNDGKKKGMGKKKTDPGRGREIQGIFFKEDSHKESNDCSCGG

[2] = biological target: T2, Ephrin type-B receptor 3 (Homo sapiens) (UniProt P54753); conditions: at 0.1 µM
T2 sequence (whole entry): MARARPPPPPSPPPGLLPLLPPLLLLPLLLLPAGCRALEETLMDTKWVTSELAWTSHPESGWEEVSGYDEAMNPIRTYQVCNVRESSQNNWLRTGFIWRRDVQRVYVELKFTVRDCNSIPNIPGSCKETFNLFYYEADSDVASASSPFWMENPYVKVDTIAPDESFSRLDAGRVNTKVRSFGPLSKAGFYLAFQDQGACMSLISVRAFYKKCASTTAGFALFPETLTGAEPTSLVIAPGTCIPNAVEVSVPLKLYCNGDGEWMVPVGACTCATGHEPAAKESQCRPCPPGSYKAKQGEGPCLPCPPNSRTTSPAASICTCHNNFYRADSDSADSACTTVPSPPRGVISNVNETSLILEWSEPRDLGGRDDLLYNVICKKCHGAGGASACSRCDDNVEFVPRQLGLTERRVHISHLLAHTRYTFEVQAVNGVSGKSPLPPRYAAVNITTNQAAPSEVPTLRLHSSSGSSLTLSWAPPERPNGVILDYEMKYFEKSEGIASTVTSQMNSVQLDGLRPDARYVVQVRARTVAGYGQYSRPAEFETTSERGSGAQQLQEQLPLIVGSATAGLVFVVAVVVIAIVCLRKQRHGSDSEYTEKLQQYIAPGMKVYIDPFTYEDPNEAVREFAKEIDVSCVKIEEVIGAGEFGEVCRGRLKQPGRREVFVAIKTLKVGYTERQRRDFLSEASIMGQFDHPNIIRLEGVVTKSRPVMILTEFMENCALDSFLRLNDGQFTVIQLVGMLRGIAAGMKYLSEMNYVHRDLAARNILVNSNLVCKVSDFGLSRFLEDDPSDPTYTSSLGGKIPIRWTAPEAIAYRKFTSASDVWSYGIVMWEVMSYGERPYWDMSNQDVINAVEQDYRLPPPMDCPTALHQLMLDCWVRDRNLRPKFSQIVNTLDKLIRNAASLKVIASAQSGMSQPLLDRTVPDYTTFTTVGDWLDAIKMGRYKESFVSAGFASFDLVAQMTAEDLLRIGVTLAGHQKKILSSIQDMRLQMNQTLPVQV

[3] = biological target: T2, Ephrin type-B receptor 3 (Homo sapiens); conditions: at 1 µM
[4] = biological target: T3, Ephrin type-B receptor 4 (Homo sapiens) (UniProt P54760); conditions: at 0.1 µM
T3 sequence (whole entry): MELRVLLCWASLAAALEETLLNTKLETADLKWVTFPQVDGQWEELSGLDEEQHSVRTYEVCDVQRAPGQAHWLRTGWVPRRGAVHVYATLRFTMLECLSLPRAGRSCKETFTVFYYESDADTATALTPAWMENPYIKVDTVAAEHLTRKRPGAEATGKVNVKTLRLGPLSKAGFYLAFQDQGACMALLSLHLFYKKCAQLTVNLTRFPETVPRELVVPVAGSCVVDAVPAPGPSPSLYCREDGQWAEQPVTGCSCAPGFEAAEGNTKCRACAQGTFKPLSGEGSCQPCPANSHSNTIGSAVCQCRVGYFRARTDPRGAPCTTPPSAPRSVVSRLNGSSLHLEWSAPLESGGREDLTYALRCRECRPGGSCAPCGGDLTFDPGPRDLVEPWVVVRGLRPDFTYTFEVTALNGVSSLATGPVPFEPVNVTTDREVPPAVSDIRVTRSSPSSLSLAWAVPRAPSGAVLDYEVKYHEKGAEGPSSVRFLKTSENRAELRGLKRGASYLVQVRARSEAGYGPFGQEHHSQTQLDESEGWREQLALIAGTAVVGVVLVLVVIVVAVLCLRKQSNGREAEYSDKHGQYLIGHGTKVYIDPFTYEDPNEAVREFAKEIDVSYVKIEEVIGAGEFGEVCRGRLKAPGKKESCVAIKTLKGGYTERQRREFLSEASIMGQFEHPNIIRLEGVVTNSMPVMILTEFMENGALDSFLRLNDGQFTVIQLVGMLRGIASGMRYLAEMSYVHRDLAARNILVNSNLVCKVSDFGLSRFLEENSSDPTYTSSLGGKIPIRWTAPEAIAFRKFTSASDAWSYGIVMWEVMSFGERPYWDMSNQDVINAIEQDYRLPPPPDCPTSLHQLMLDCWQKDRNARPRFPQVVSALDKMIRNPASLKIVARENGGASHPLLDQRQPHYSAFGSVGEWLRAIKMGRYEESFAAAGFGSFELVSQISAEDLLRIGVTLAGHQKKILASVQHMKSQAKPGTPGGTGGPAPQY

[5] = biological target: T3, Ephrin type-B receptor 4 (Homo sapiens); conditions: at 1 µM
[6] = biological target: Receptor tyrosine-protein kinase erbB-2 (Homo sapiens) (UniProt P04626); conditions: at 0.1 µM
[7] = biological target: Receptor tyrosine-protein kinase erbB-2 (Homo sapiens) (UniProt P04626); conditions: at 1 µM
[8] = biological target: Receptor tyrosine-protein kinase erbB-4 (Homo sapiens) (UniProt Q15303); conditions: at 0.1 µM
[9] = biological target: Receptor tyrosine-protein kinase erbB-4 (Homo sapiens) (UniProt Q15303); conditions: at 1 µM
[10] = biological target: Tyrosine-protein kinase Fer (Homo sapiens) (UniProt P16591); conditions: at 0.1 µM
[11] = biological target: Tyrosine-protein kinase Fer (Homo sapiens) (UniProt P16591); conditions: at 1 µM
[12] = biological target: Tyrosine-protein kinase Fes/Fps (Homo sapiens) (UniProt P07332); conditions: at 0.1 µM
[13] = biological target: Tyrosine-protein kinase Fes/Fps (Homo sapiens) (UniProt P07332); conditions: at 1 µM
[14] = biological target: Fibroblast growth factor receptor 1 (Homo sapiens) (UniProt P11362); conditions: at 0.1 µM
[15] = biological target: Fibroblast growth factor receptor 1 (Homo sapiens) (UniProt P11362); conditions: at 1 µM
[16] = biological target: Fibroblast growth factor receptor 2 (Homo sapiens) (UniProt P21802); conditions: at 0.1 µM
[17] = biological target: Fibroblast growth factor receptor 2 (Homo sapiens) (UniProt P21802); conditions: at 1 µM
[18] = biological target: Fibroblast growth factor receptor 3 (Homo sapiens) (UniProt P22607); conditions: at 0.1 µM
[19] = biological target: Fibroblast growth factor receptor 3 (Homo sapiens) (UniProt P22607); conditions: at 1 µM
[20] = biological target: Fibroblast growth factor receptor 4 (Homo sapiens) (UniProt P22455); conditions: at 0.1 µM;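 note: values are mean percent inhibition of FGFR4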

Fibroblast growth factor receptor 3 (Homo sapiens), sequence (P22607 23-806 limits assumed): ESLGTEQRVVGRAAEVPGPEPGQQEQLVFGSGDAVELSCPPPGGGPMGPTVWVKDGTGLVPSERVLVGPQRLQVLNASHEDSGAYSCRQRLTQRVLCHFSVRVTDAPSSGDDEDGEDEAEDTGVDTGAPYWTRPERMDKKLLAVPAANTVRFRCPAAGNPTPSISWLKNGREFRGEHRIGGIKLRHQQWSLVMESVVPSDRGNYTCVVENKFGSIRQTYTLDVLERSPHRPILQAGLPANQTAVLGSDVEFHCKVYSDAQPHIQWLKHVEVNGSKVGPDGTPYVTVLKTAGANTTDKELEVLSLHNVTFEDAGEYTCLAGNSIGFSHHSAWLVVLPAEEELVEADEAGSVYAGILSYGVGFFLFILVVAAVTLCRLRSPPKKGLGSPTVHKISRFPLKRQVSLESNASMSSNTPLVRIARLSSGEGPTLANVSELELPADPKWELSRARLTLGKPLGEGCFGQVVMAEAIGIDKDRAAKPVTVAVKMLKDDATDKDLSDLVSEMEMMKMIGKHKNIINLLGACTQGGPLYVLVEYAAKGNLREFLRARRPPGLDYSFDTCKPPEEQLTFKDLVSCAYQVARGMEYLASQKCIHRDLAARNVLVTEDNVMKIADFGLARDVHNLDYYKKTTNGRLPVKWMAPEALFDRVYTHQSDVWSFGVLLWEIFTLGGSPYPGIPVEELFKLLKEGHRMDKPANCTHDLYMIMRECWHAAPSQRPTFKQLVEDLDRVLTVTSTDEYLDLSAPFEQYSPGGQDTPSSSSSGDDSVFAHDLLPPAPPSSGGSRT
Fibroblast growth factor receptor 1 (Homo sapiens), sequence (P11362 22-822 limits assumed): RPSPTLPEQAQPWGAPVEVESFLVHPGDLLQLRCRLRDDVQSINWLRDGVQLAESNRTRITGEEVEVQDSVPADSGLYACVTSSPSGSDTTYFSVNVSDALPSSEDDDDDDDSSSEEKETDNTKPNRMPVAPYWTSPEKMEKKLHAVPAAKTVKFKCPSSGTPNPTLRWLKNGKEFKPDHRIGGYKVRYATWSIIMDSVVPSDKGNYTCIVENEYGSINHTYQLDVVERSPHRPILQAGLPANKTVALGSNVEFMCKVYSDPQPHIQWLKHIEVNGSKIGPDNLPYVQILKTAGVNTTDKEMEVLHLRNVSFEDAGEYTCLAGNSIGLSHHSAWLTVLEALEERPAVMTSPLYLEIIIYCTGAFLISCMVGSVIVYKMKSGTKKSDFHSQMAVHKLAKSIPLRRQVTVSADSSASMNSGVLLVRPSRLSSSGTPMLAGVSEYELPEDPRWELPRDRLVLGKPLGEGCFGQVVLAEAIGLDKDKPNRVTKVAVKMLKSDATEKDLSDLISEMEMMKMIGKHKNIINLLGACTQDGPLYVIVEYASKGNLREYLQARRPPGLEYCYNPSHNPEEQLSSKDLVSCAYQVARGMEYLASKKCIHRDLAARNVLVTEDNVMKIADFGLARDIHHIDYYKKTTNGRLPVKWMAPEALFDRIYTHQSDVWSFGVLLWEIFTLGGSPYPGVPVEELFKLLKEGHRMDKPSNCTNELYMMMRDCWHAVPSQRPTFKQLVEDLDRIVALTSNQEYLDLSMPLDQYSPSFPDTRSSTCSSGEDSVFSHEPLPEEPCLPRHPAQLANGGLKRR
Receptor tyrosine-protein kinase erbB-4 (Homo sapiens), sequence (Q15303 whole entry): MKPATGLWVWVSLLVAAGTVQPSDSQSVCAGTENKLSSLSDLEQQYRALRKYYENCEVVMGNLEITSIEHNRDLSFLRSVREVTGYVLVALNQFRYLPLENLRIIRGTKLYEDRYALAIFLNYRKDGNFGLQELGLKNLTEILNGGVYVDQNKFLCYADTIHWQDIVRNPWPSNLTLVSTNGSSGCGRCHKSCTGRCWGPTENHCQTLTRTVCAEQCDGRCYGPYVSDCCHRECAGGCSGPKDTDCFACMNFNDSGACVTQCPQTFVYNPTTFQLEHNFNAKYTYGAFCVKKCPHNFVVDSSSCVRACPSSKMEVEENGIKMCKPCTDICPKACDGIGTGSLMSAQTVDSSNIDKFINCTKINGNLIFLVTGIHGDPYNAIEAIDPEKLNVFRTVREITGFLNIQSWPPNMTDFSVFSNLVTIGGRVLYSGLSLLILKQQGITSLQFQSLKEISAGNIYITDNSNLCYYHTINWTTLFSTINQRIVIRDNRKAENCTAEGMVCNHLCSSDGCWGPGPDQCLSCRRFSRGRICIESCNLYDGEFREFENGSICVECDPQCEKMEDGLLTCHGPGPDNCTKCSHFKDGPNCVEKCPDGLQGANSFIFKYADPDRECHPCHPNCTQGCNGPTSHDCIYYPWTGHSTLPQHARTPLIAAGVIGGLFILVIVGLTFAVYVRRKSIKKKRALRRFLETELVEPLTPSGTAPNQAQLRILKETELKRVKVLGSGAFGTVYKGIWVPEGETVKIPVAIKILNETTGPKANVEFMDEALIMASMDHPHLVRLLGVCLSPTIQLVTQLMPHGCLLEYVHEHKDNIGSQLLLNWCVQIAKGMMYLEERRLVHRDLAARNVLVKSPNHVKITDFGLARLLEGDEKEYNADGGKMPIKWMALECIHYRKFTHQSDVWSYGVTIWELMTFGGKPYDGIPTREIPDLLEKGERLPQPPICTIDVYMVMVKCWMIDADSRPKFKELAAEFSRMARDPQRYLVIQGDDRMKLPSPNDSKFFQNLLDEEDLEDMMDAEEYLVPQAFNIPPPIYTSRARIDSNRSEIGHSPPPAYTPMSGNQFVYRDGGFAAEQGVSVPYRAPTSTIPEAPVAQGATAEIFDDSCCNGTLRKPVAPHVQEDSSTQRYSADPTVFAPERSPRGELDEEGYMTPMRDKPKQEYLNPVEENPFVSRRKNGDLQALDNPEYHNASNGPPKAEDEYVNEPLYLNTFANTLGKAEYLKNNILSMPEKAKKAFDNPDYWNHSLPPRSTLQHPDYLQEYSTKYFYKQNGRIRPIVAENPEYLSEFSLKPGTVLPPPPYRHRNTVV
Receptor tyrosine-protein kinase erbB-2 (Homo sapiens), sequence (P04626 whole entry): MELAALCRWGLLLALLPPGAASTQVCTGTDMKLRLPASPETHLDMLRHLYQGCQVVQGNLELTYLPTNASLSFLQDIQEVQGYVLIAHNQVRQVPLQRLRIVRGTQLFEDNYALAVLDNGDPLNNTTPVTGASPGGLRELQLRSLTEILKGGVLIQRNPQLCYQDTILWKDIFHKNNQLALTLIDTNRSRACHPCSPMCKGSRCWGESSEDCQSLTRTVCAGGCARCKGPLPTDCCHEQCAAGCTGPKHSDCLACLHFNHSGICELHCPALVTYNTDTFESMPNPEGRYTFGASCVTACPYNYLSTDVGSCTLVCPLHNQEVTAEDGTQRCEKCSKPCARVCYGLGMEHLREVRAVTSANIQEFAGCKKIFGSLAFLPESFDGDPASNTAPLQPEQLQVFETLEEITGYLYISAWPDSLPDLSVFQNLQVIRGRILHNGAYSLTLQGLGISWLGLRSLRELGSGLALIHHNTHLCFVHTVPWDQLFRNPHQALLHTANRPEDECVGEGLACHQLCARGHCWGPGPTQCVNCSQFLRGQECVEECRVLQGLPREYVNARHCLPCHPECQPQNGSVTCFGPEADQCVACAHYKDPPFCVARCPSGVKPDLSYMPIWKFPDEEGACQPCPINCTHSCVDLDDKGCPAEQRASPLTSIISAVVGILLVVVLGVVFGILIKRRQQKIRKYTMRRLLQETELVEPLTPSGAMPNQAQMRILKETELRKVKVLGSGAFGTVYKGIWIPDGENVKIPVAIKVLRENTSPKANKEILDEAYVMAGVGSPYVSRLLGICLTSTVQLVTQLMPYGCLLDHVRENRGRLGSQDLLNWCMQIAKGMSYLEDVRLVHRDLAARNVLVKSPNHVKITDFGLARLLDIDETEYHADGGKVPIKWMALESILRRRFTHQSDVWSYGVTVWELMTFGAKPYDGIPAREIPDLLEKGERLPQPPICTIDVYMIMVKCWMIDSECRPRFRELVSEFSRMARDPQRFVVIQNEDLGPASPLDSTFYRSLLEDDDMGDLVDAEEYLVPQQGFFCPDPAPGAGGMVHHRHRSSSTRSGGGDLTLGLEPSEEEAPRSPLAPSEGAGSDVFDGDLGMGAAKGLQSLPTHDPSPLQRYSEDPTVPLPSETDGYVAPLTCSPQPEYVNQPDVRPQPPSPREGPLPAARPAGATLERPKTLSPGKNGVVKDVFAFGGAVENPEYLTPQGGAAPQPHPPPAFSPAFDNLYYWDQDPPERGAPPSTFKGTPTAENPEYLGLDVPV
Tyrosine-protein kinase Fer (Homo sapiens), sequence (P16591 whole entry, looked up): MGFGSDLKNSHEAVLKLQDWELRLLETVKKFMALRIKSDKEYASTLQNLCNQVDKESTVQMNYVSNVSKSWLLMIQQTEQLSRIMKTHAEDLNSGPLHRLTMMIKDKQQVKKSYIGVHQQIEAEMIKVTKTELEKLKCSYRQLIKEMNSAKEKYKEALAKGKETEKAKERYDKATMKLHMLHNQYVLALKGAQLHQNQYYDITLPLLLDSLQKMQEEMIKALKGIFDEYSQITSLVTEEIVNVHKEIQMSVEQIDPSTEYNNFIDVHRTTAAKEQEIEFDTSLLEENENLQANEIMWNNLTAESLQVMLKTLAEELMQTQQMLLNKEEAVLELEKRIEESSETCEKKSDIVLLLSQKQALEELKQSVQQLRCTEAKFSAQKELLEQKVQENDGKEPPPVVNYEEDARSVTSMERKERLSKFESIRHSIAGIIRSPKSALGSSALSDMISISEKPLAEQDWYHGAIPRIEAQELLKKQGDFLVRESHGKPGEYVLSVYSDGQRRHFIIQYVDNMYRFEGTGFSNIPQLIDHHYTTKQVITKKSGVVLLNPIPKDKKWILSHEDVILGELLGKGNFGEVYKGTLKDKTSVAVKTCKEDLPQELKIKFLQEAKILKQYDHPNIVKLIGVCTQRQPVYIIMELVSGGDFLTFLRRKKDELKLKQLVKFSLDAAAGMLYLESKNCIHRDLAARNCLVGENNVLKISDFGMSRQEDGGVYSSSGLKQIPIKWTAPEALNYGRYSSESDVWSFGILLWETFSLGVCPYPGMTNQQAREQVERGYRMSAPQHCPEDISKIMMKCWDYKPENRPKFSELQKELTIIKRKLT

SMILES	inhibition [1] [%]	inhibition [2] [%]	inhibition [3] [%]	inhibition [4] [%]	inhibition [5] [%]	inhibition [6] [%]	inhibition [7] [%]	inhibition [8] [%]	inhibition [9] [%]	inhibition [10] [%]	inhibition [11] [%]	inhibition [12] [%]	inhibition [13] [%]	inhibition [14] [%]	inhibition [15] [%]	inhibition [16] [%]	inhibition [17] [%]	inhibition [18] [%]	inhibition [19] [%]	inhibition [20] [%]
CC1=C(C(=O)Nc2ccc3[nH]ncc3c2)C(c2ccc(F)cc2)N=C(c2ccc(C(F)(F)F)nc2)N1 (stereo not given)	8.11	3.81	2.31	1.15	2.78	1.68	3.01	7.98	11.7	0.93	2.23	1.4	2.21	6.73	7.75	4.37	9.66	4.88	7.89	0.81
COc1cc(Nc2ncc(-c3ccccc3)o2)cc(OC)c1	11.5	3.34	3.15	1.28	4.64	2.1	3.72	9.38	14.6	0.58	3.14	3.89	3.89	2.6	7.89	3.62	11.7	1.91	10.2	-1.24
COc1ccccc1-c1cc(/C=C2\C(=O)Nc3ncc(Br)cc32)cc(Br)c1O	7.78	8.03	5.59	1.76	4.26	1.14	-4.15	11.2	17.7	1.71	9.31	3.24	4.41	3.85	14	6.66	18	8.55	14	-0.86
c1cnn2ncc(-c3ccnc(NCCCN4CCOCC4)n3)c2c1	9.04	6.96	3.37	1.21	1.07	1.75	-0.02	8.02	8.49	0.82	1.85	2.2	5.72	1.29	2.22	1	3.87	3.61	1.83	-0.18
CNC(=O)c1sc(-n2cnc3cc(OC)c(OC)cc32)cc1OCc1ccccc1C(F)(F)F	14	4.48	3.52	0.98	5.78	2.12	3.74	6.92	10.3	2.95	5.74	3.32	3.26	-4.6	7.69	4.22	7.4	2.02	7.23	0.59
CS(=O)(=O)CCNCc1ccc(-c2ccc3ncnc(Nc4ccc(OCc5cccc(C(F)(F)F)c5)cc4)c3c2)o1	6.28	3.02	3.57	0.6	2.19	4.88	3.5	7.3	28.5	-1.96	0.74	3.52	4.12	6.33	10.8	6.07	14.2	9.13	10.7	4.16
Cc1c2ccc(N(C)c3ccnc(Nc4cccc(S(N)(=O)=O)c4)n3)cc2nn1C	23.3	3.38	0.55	0.19	10.3	1.55	-3.44	5.59	12.1	25.1	74.1	15.2	56.1	24.9	62.6	50	69.9	35.5	70.1	2.26
